# Bioassay records deposited in PubChem BioAssay by The Scripps Research Institute Molecular Screening Center.
# This is a sample that favours compounds with a hit; in the whole collection about 3.4% have one here.
# proKLK7 act: activators of human kallikrein-7 zymogen; P49862; purified proKLK7, EDANS-DABCYL substrate fluorescence; 100% is mature enzyme control, 0% vehicle; activation, % at 7 µM; hit rate 0.9% among 370,000; AID 652039;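 active = activation above the mean of all tested compounds plus 3 SD, computed per campaign excluding outliers beyond control limits, cut at about 13% in these data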
# ADAM10 inh: ADAM10 inhibition, QFRET primary screen | AID 720582 | hit rate 0.62% among 370,000 | inhibition, % at 7 µM | recombinant ADAM10, EDANS/DABCYL FRET peptide cleavage, 3 h;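 active = inhibition above a per-campaign cutoff equal to the mean of compounds falling between control-based bounds plus 3 SD, cut at about 20% in these data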;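 note: 0% = DMSO wells while the 100% control is not disclosed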
# Target sequence (O14672 214-748 limits assumed): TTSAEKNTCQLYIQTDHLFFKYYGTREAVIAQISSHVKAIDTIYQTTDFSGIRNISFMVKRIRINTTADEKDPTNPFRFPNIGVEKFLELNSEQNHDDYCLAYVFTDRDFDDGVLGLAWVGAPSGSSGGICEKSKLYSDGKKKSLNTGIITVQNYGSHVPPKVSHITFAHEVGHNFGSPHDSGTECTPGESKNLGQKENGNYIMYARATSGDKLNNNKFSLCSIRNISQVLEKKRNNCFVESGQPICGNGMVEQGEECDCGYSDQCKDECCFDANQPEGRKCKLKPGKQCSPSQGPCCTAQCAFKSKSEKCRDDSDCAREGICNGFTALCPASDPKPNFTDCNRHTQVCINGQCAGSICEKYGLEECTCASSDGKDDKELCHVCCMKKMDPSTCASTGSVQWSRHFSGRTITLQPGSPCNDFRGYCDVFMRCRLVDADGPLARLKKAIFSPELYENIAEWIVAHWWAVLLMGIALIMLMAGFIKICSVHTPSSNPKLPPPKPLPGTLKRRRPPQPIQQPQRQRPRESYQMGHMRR
# ADAM17 inh: inhibits human ADAM17; P78536; recombinant ADAM17, EDANS/DABCYL FRET peptide cleavage; inhibition, % at 6.95 µM; hit rate 0.83% among 370,000; AID 720648;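 active = inhibition above the mean of compounds lying between control limits plus 3 SD, set per campaign, cut at about 8.5% in these data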;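 note: 0% = DMSO-only wells as the low control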
# sPLA2-III inh: Inhibits HGIII-sPLA2 liposome hydrolysis, primary screen; Q9NZ20; QFRET BODIPY PC-A2 liposome hydrolysis, fluorescence; inhibition, % at 12.2 µM; hit rate 0.56% among 370,000;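 active = inhibition above mean plus 3 SD of compounds lying within the high and low control bounds, cut at about 19% in these data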;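 note: 0% = median of test compound wells and 100% = no enzyme DMSO wells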
# PLC-gamma1 inh: PLC-gamma1 (human) inhibition, primary screen; P19174; inhibition, % at 12.2 µM; purified PLC-gamma1, fluorogenic substrate, fluorescence; hit rate 0.84% among 370,000; in the data active = inhibition above about 9.5%
# PLCb3 inh: PLC-beta3 (human) inhibition, primary screen; inhibition, % at 12.2 µM; Purified PLC-beta3, fluorogenic substrate, fluorescence; hit rate 0.18% among 370,000;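 note: 0% = median of compound wells on plate and 100% = full blocker control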
# PLCgamma1 ctr: counter-screen for PLC-beta3 inhibitors: inhibitors of human PLC-gamma1; shares compounds with PLC-gamma1 inh; purified PLC-gamma1, fluorogenic substrate, fluorescence; hit rate 3.1% among 3,300; inhibition, % at 12.3 µM; in the data active = inhibition above about 9.5%
# PLCbeta3 conf: human PLC-beta3 inhibition, confirmation. shares compounds with PLC-gamma1 inh. purified PLC-beta3, fluorogenic substrate fluorescence. inhibition, % at 12.3 µM. hit rate 1% among 3,300
# * hit, by the source's call; nt = not tested or not shown. Cut-off read from the data, not from the text of the source, unless noted: active = inhibition above about 11%; inactive = the rest.
SMILES,proKLK7 act,ADAM10 inh,ADAM17 inh,sPLA2-III inh,PLC-gamma1 inh,PLCb3 inh,PLCgamma1 ctr,PLCbeta3 conf
CCOc1ccc(-c2[nH]ncc2-c2ccc(OC)c(OC)c2)c(O)c1,-1,2,5,-19,0,3,nt,nt
Nc1ccc([N+](=O)[O-])cc1C(=O)NNC(=O)c1ccco1,0,17,6,7,9.7*,3,7,7
Cc1cnc(C(=O)OCC(=O)c2ccc(-c3ccccc3)cc2)cn1,-1,0,-2,-5,-1,-13,nt,nt
CCOc1ccc(/C=C/c2c([N+](=O)[O-])c(=O)n(C)c(=O)n2C)cc1,1,3,-1,5,11*,4,2,2
Cc1ccc(S(=O)(=O)N(C)C)cc1NC(=O)C(C)OC(=O)CC1CC2CCC1C2 (centres undefined),1,1,5,-4,3,3,nt,nt
COc1ccc(CSc2n[nH]c(C)n2)cc1[N+](=O)[O-],0,-11,1,13,5,0,nt,nt
Cc1ccc2c(=O)[nH]c(Nc3nc(C)cc(-c4ccccc4)n3)nc2c1,0,6,1,-4,11*,-4,-5,-2
Cc1cc(-c2nc(C)c(C(=O)NNS(=O)(=O)c3cccc(C(F)(F)F)c3)s2)no1,0,-1,0,-4,11*,2,-2,-1
O=C(NCc1ccccc1)C1COc2ccccc2O1 (centres undefined),-1,-2,7,8,9.8*,10,-8,0
CC1Oc2ccccc2N(CC(=O)Nc2ccc3c(c2)OCO3)C1=O (centres undefined),-1,9,7,-3,5,6,nt,nt
COc1ccc(Cl)cc1NC(=O)c1cccc([N+](=O)[O-])c1O,0,5,-1,-4,10.0*,6,-2,-5
CCN(c1cccc(C)c1)S(=O)(=O)c1ccc2c(c1)CCN2C(C)=O,1,-5,-1,-8,3,0,nt,nt
CCOc1cc(CNCc2ccccc2)ccc1OCc1ccc(Cl)cc1,0,14,5,5,17*,1,-1,-1
O=C(CCOc1ccccc1)Nc1ccnn1C1CCN(Cc2ccccc2)CC1,0,-3,-5,3,-3,-6,nt,nt
Nc1[nH]c(C(=O)c2ccccc2)c(-c2ccccc2C(F)(F)F)c1C(=O)NCCc1cccs1,0,5,0,-2,0,-1,nt,nt
CC(C)C[C@H](NC1(C(=O)NCCc2c[nH]c3ccccc23)CCOCC1)C(=O)NCCCc1ccccc1,nt,-3,-3,-63,5,0,nt,nt
Cc1cc(-c2nc(C)c(C(=O)NNS(=O)(=O)c3ccc(Cl)cc3Cl)s2)no1,0,-6,-4,-7,-1,-9,nt,nt
Cc1ccc(S(=O)(=O)N2CCCCC2C(=O)N2CCN(Cc3ccccc3)CC2)cc1 (centres undefined),1,8,3,-4,12*,8,-3,-1
COc1ccc(S(=O)(=O)Nc2c(F)cccc2F)cc1,0,1,3,2,14*,5,-2,-1
CC(=O)Nc1sc(C)c(C)c1C(=O)OCC(=O)N(CC(C)C)c1c(N)n(Cc2ccccc2)c(=O)[nH]c1=O,0,0,-9,10,-1,-6,nt,nt
Cc1nn(-c2ccccc2)c(C)c1NC(=O)Cc1cccs1,-1,4,-2,3,-1,0,nt,nt
COc1ccc(NC(=O)C2CCCN(S(C)(=O)=O)C2)cc1OC (centres undefined),0,8,6,11,10*,-1,-5,-4
COc1ccc(S(=O)(=O)N2CCOC2CNC(=O)C(=O)NCC(C)C)cc1 (centres undefined),0,-5,-3,-1,-2,-6,nt,nt
CCN(C(=O)CSc1nnc2nc(C)cc(C)n12)c1ccccc1,-1,4,-5,0,1,-12,nt,nt
CCC(=O)c1ccc(OCC(=O)OC(C)C(=O)NCc2ccc3c(c2)OCO3)cc1 (centres undefined),0,4,-2,-2,1,-2,nt,nt
SMILES,proKLK7 act,ADAM10 inh,ADAM17 inh,sPLA2-III inh,PLC-gamma1 inh,PLCb3 inh,PLCgamma1 ctr,PLCbeta3 conf
CCn1c(SCC(=O)N(C)c2c(N)n(Cc3ccccc3)c(=O)[nH]c2=O)nc2ccccc21,2,-10,-5,6,1,-9,nt,nt
CCOC(=O)c1ccc(NC(=S)NCCCN2CCOCC2)cc1,0,5,-3,4,4,2,nt,nt
Cc1ccccc1C(=O)NC(C)c1ccc2c(c1)CCCC2 (centres undefined),0,7,2,2,10*,13*,2,7
O=S1(=O)N=C2CCCCCN2C(c2ccc(Cl)cc2)N1 (centres undefined),0,2,3,1,10*,-2,4,3
Cc1ccc(C(=O)Oc2coc(CSc3nnc(NC(=O)C4CC4)s3)cc2=O)cc1C,-1,12,5,-63,11*,8,1,1
O=C(CN1C(=O)/C(=C/c2ccco2)SC1=S)Nc1ccc(C(=O)O)c(O)c1,0,0,-2,-17,58*,-13,40*,-13
O=C(Nc1ccc(Cl)cc1)c1ccc(CN2CCc3ccccc3C2)cc1,0,3,2,20*,13*,-5,0,1
CCN1CCN(CC(=O)NC2CCCC2)C(=O)C1=O,-1,12,3,14,13*,7,-4,-4
O=C1c2ccccc2C(=O)N1CC(O)COc1ccccc1Cl (centres undefined),0,2,-5,12,3,-2,nt,nt
O=C(CN1C(=O)/C(=C/c2ccco2)SC1=S)Nc1ccc(O)c(C(=O)O)c1,1,-18,-12,-17,46*,-26,36*,-17
O=C(CCNC(=O)N1CC(=O)Nc2ccccc21)Nc1ccc(F)c(Cl)c1,0,-9,-7,3,1,-4,nt,nt
CCC(=O)c1ccc(OCC(O)CNCc2ccc(F)cc2)cc1 (centres undefined),0,-4,1,5,1,3,nt,nt
COc1ccc(C(=O)N2CCCCC2c2cc(C(=O)NCc3ccc(F)cc3)no2)cc1 (centres undefined),0,10,1,-10,1,0,nt,nt
COC(=O)c1ccccc1NC(=O)C/C(C)=N/NC(=O)Cc1ccc(Cl)cc1,0,0,-1,-5,-5,-14,nt,nt
CCOC(=O)c1c(C)oc2cc(Br)c(OC)cc12,0,6,5,5,9.8*,1,-4,-4
Cc1ccc(OCCn2c(CCNC(=O)C3CCCCCC3)nc3ccccc32)cc1,nt,-2,-5,2,17*,12*,9.6*,6
OC(CN1CCCCC1)CN1CCCCC1,1,-8,0,-5,11*,-95,-3,0
Cc1cc(-c2cc(C(=O)Nc3ccccc3)on2)nc(NCC2CC2)n1,0,-2,5,6,-2,-8,nt,nt
O=C1N[C@@H](Cc2ccccc2)C(=O)N2[C@@H]1C[C@]1(Br)c3ccccc3N(S(=O)(=O)c3ccccc3)[C@H]21,-1,14,7,-13,1,-2,nt,nt
